Bioassay records from PubChem BioAssay.
Hits are enriched below; roughly 12% of the tested compounds scored in any of these assays.
L3MBTL1 inh: L3MBTL1 (human) inhibition | hit rate 0.66% among 230,000 | Potency, µM (highest dose often 57.1 µM), most hits filed as inhibitors | AlphaScreen L3MBTL1–H3K9me1 peptide binding | Q9Y468; further: nearly all actives have a fitted effect of over 60% in size
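Displacement of a biotinylated histone H3(1-15) peptide monomethylated at Lys9 (75 nM) from L3MBTL1 (50 nM) was measured by AlphaScreen after a 30 min room-temperature compound incubation; cefsulodin titration served as intraplate control.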
HP1b binding inh: HP1-beta chromodomain-methylated histone interaction inhibition; P83916; AlphaScreen HP1-beta / biotin-H3K9me3 peptide binding; Potency, µM (titrated, usually from 114 µM), most hits filed as inhibitors; hit rate 0.56% among 390,000; AID 540317; further: nearly all actives have a fitted effect of over 70% in size
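AlphaScreen: HP1-beta (50 nM) preformed 30 min with biotin-H3(1-18)K9me3 peptide (50 nM) in PBS pH 7.4, 0.01% Tween-20. Compound added for 30 min at RT, then streptavidin donor/nickel chelate acceptor beads (10 ug/mL) for 30 min.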
Sfp PPTase inh: inhibitors of Bacillus subtilis Sfp phosphopantetheinyl transferase | Q9F4F7 | Biochemical Sfp PPTase activity, qHTS | Potency, µM, hits mostly inhibitors | hit rate 3.5% among 310,000 | AID 1490;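 further: the enzyme is Sfp with the accession as filed and its product quenches rhodamine fluorescence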
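After 15 min at room temperature with compound, 15 nM Sfp received 5 uM rhodamine-CoA plus 12.5 uM BHQ-2-ybbR (50 mM Hepes pH 7.6, 10 mM MgCl2). Rate came from the fluorescence difference over 30 min, ex 525/em 598 nm.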
BAZ2B inh: BAZ2B (human) inhibition | AID 504333 | Q9UIF8 | AlphaScreen BAZ2B-H3K14Ac peptide displacement | hit rate 4.4% among 360,000 | Potency, µM (top dose mostly 114 µM), hits mostly inhibitors; further: nearly all actives have a fitted effect of over 60% in size
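AlphaScreen displacement: compounds (up to 110uM) incubated 30 min at room temperature with a preformed 50 nM BAZ2B/50 nM biotinylated H3K14Ac peptide complex in PBS pH 7.4 with Tween-20. Donor and acceptor beads at 10 ug/mL final added, 20 min light-protected before reading.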
G9a inh: G9a (human) methyltransferase inhibition; G9a H3K9 monomethylation, AlphaScreen, 2 h; AID 504332; hit rate 8.8% among 350,000; Potency, µM (top dose mostly 102 µM), usual class: inhibitors; further: nearly all actives have a fitted effect of over 75% in size
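Compounds were preincubated with 20 nM G9a for 15 min, after which biotinylated H3K9 peptide (500 nM) and SAM (20 uM) started a 2 h room-temperature reaction. Monomethylated product was quantified by antibody-based AlphaScreen chemiluminescence.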
JMJD2A Tudor: JMJD2A Tudor domain (human) inhibition | O75164 | hit rate 4.4% among 390,000 | Potency, µM (highest dose often 114 µM), usual class: inhibitors | AlphaScreen JMJD2A-Tudor / H3K4me3 peptide binding; further: nearly all actives have a fitted effect of over 50% in size
A number is an active result; . = inactive; ? = inconclusive; / = no result given; ! = a repeat was not active; [ ] = dose if it differs, or a comment. The call rests on the fitted dose curve; in most records, active means well fitted curve in the direction sought with a large enough effect; inconclusive means small, poorly fitted or top-dose-only effect, or another doubt; inactive means no such curve, though single readings can be large; an effect the other way counts as inactive or inconclusive.

SMILES	L3MBTL1 inh	HP1b binding inh	Sfp PPTase inh	BAZ2B inh	G9a inh	JMJD2A Tudor
O=C(COC(=O)Cc1ccc(S(=O)(=O)N2CCOCC2)s1)Nc1ccc(OC(F)F)cc1	.	.	/	/	/	?
CN1C(=O)NC(c2ccccc2[N+](=O)[O-])C2=C1CCCC2=O (centres undefined)	/	.	.	.	44.7µM	.
Cc1ccc(Nc2nc(C(=O)NCc3ccco3)cs2)cc1	.	.	.	?	?	?
Cc1ccc(OC(=O)c2snnc2C)cc1C	/	.	/	.	?	.
O=C(CSc1nc2c([nH]c3ccccc32)c(=O)n1-c1ccc(Cl)cc1)N1CCCC1	/	.	/	.	.	.
CCN(C(=O)CSc1nc2ccccc2n1Cc1ccc(C(=O)OC)cc1)c1ccccc1	/	.	/	.	.[12.7 µM]	.
c1ccc(C(CN2CCCCC2)Oc2ccccn2)cc1 (centres undefined)	/	.	/	/	/	.
CC1(C)OC(=O)C2(Cc3cc(C(F)(F)F)ccc3N3CCCCC32)C(=O)O1 (centres undefined)	/	.	/	/	/	.
COCCNC(=O)Cn1nc(C)c2c(C)n(-c3ccc(C)cc3)nc2c1=O	/	.	/	.	.	.
CC(=O)OCC1(C)CN(c2ccccc2)NC1=O (centres undefined)	/	.	.	.	14µM	.
CC(=O)c1ccc(N2CCN(C(=O)C3CCN(S(=O)(=O)c4cccs4)CC3)CC2)cc1	/	.	.	.	.	.
CC1CCCN(CCCNS(=O)(=O)c2cc(Br)cc3c2N(C(=O)C2CC2)CC3)C1 (centres undefined)	/	.	.	.	.	.
CN1CCN(c2ncc3nc(-c4ccc(Cl)cc4)c(=O)n(Cc4ccc(F)cc4)c3n2)CC1	/	/	.	/	.[0.501 µM]	/
O=C(O)c1c2c(nc3ccc(S(=O)(=O)N4CCC(C(=O)NC5CCCC5)CC4)cc13)CCCCC2	.	.	.	.	?	.
Cn1c(=O)c2cc(NCc3ccccc3)nnc2n(C)c1=O	.	.	?	.	14.1µM	.
CC(=O)N(O)CCCCCNC(=O)CCC(=O)N(O)CCCCCNC(=O)CCC(=O)N(O)CCCCCN	.	.	45µM!	.	.	.
COc1ccccc1N1CCN(Cc2cc3c(cc2[N+](=O)[O-])OCO3)CC1	.	.	.	?	?	?
COc1ccc(NC(=O)CC2C(=O)N(Cc3ccccc3)C(=S)N2CCN2CCOCC2)cc1 (centres undefined)	.	.	.	.	.	.
CN(C)CCCN(C(=O)c1ccc(S(=O)(=O)N2CCCC2)cc1)c1nc2c(F)cc(F)cc2s1	.	.	/	.	?	.
CC(=O)N1CCc2cc(S(=O)(=O)CCC(=O)Nc3ccc(Cl)cc3F)ccc21	/	.	.	.	71µM	.
COc1ccc(N(CC(=O)Nc2cc(C)ccc2C)S(=O)(=O)c2ccc(OC)c(OC)c2)cc1	/	.	/	.	.	.
CCN1CCN(CCCNC(=O)c2ccc3c(c2)NC(=O)/C(=C\c2cccc(C)c2)S3)CC1	/	.	35.5µM	?	35.5µM	?
C=CCN1C(=O)CSC1=Nc1ccc(O)cc1	/	.	.	.	.	.
Cc1cccc(OCC(=O)Nc2ncn[nH]2)c1C	/	.	.	50µM	.	.
CC/C(=C\c1oc2cc3ccccc3cc2[n+]1CC)Nc1ccccc1	.	.	.	79.4µM	5.62µM	.
SMILES	L3MBTL1 inh	HP1b binding inh	Sfp PPTase inh	BAZ2B inh	G9a inh	JMJD2A Tudor
COc1ccc(OCCCNCCc2ccccc2)cc1	.	.	.	.	.[12.7 µM]	.
COCCN(C(=O)COC(=O)c1ccccc1Nc1ccccc1)c1c(N)n(Cc2ccccc2)c(=O)[nH]c1=O	.	.	/	.	14µM	.
C=CC[C@@H]1Cc2c(Br)ccc(Br)c2[C@@H](CC=C)N1	.	.	.	.	.	.
CCC12CC3CC(C1)CC(C(=O)Nc1nn[nH]n1)(C3)C2	.	.	.	?	20µM	25µM
CC1=Nn2c(nnc2-c2ccccn2)SC1	.	.	.	50.1µM	.[12.7 µM]	22.4µM
CC(C)[C@@H](CC(=O)N[C@@H]1CCCC[C@H]1C(=O)N[C@H](CC(=O)N[C@@H](CCC(=O)O)CC(=O)O)Cc1ccccc1)NC(=O)C[C@H](Cc1ccccc1)NC(=O)[C@@H]1CCCC[C@H]1N	/	/	.	/	/	/
Cc1c(Cl)cccc1-n1ncc(C(=O)N2CCN(C)CC2)c1C1CCN(C(=O)OC(C)(C)C)CC1	/	.	/	.	.	.
Cn1c(SCC(=O)c2ccc(F)cc2)nnc1-c1ccccc1Br	/	.	/	.	.	.
COCCCN1C(=O)c2ccc(C(=O)N3CCN(c4ccccc4OC)CC3)cc2C1=O	/	.	.	.	.	.
O=C(Nc1ccc(F)c(F)c1)c1cc(S(=O)(=O)N2CCN(c3ccccn3)CC2)ccc1F	/	.	.	.	?	.
O=[N+]([O-])c1cc2cccnc2c2ncccc12	?	.	.	22.4µM	/	79.4µM
